Measurements from PubChem BioAssay AID1159580 (chemical genetic matrix, 2015).
Hit rate of the full screen: of about 5,500 compounds, about 2,000 (36%) were called active. Inconclusive results (about 18%) are left out. Cut-off read from the data, not from the text of the source: active = normalized growth mostly below about 0.91 (no sharp cut-off); inconclusive = no clear call, values can overlap the other calls; inactive = mostly above about 0.92. The list shows a part of the results.

Test: chemical genetic growth profiling, strain panel (AID 1159580);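 note: tested at 20 µM; growth read once vehicle control cultures reached saturation at 30 °C; 1 = growth at the plate median or of vehicle wells; lower values mean less growth of the strain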
Conditions: S. cerevisiae deletion strains, growth OD

Measured: normalized growth

O=C(O)C1=CCNCC1
inactive: locus YAL013W, strain DEP1, hits give low values 0.953 | locus YAL021C, strain ccr4, hits give low values 0.979 | locus YAL026C, strain drs2, hits give low values 1.02 | locus YAL030W, strain snc1, hits give low values 1.02 | locus YBL061C, strain skt5, hits give low values 1.01 | locus YBR009C, strain hhf1, hits give low values 1.03 | locus YBR023C, strain chs3, hits give low values 1.01 | locus YBR171W, strain sec66, hits give low values 1.01 | locus YBR231C, strain swc5, hits give low values 1.05 | locus YBR279W, strain paf1, hits give low values 1.01 | locus YCL011C, strain gbp2, hits give low values 1.01 | locus YCL016C, strain dcc1, hits give low values 1.02 | locus YCL061C, strain MRC1 (second series), hits give low values 0.984 | locus YCL061C, strain MRC1, hits give low values 1.02 | locus YCL069W, strain vba3, hits give low values 1.01 | locus YCR088W, strain abp1, hits give low values 1.02 | locus YDL005C, strain med2, hits give low values 1.01 | locus YDL040C, strain nat1, hits give low values 1 | locus YDR001C, strain nth1, hits give low values 1.01 | locus YDR069C, strain doa4, hits give low values 1.03 | locus YDR137W, strain rgp1, hits give low values 0.985 | locus YDR150W, strain NUM1, hits give low values 0.991 | locus YDR159W, strain sac3, hits give low values 1.02 | locus YDR195W, strain ref2 0.996 | locus YDR297W, strain sur2, hits give low values 1.01 | locus YDR334W, strain swr1, hits give low values 1.02 | locus YDR335W, strain msn5, hits give low values 1.02 | locus YDR363W, strain ESC2, hits give low values 0.979 | locus YDR392W, strain spt3, hits give low values 0.98 | locus YEL003W, strain gim4, hits give low values 1.02 | locus YEL037C, strain rad23, hits give low values 1.01 | locus YEL061C, strain CIN8 (second series), hits give low values 1.01 | locus YER002W, strain NOP16, hits give low values 0.993 | locus YER015W, strain faa2, hits give low values 1.02 | locus YER016W, strain bim1, hits give low values 1.02 | locus YER111C, strain swi4, hits give low values 1.01 | locus YER155C, strain BEM2 (second series), hits give low values 1.05 | locus YFR010W, strain ubp6, hits give low values 1.02 | locus YGL167C, strain pmr1, hits give low values 1.02 | locus YGL173C, strain kem1, hits give low values 1.01 | locus YGL227W, strain vid30, hits give low values 1.01 | locus YGL240W, strain doc1, hits give low values 1.03 | locus YGL253W, strain hxk2, hits give low values 1.01 | locus YHR013C, strain ard1, hits give low values 1.02 | locus YHR027C, strain rpn1, hits give low values 1.02 | locus YHR030C, strain SLT2, hits give low values 1.04 | locus YHR079C, strain IRE1, hits give low values 1.05 | locus YHR142W, strain chs7, hits give low values 0.988 | locus YJL092W, strain hpr5, hits give low values 1.01 | locus YJL095W, strain BCK1 (second series), hits give low values 1.02 | locus YJL095W, strain BCK1, hits give low values 1.03 | locus YJL115W, strain asf1, hits give low values 1.02 | locus YJL129C, strain trk1, hits give low values 1.01 | locus YJL154C, strain vps35, hits give low values 1.01 | locus YJL164C, strain tpk1, hits give low values 1.01 | locus YJL166W, strain qcr8, hits give low values 1.01 | locus YJL187C, strain SWE1, hits give low values 1.01 | locus YJR066W, strain TOR1, hits give low values 0.961 | locus YJR075W, strain HOC1, hits give low values 0.978 | locus YKL160W, strain elf1, hits give low values 0.99 | locus YKR026C, strain gcn3, hits give low values 1.02 | locus YKR091W, strain srl3, hits give low values 1.01 | locus YLL001W, strain dnm1, hits give low values 1.01 | locus YLL026W, hits give low values 1.01 | locus YLL041C, strain sdh2, hits give low values 1.01 | locus YLR027C, strain aat2, hits give low values 1.01 | locus YLR113W, strain HOG1, hits give low values 1.06 | locus YLR221C, strain rsa3, hits give low values 1.02 | locus YLR258W, strain gsy2, hits give low values 1.04 | locus YLR262C, strain YPT6 (second series), hits give low values 1.01 | locus YLR320W, strain mms22, hits give low values 1.03 | locus YLR342W, strain FKS1, hits give low values 1.03 | locus YLR357W, strain rsc2, hits give low values 1.03 | locus YLR370C, strain arc18, hits give low values 1.02 | locus YLR384C, strain iki3, hits give low values 1.01 | locus YML120C, strain ndi1, hits give low values 1.01 | locus YMR058W, strain fet3, hits give low values 1.02 | locus YMR125W, strain sto1, hits give low values 1.02 | locus YMR129W, hits give low values 1.01 | locus YMR205C, strain PFK2, hits give low values 1.03 | locus YMR231W, strain pep5, hits give low values 1.01 | locus YNL071W, strain lat1, hits give low values 1.02 | locus YNL128W, strain TEP1, hits give low values 0.982 | locus YNL153C, strain GIM3, hits give low values 0.965 | locus YNL175C, strain NOP13, hits give low values 0.994 | locus YNL183C, strain NPR1, hits give low values 0.958 | locus YNL209W, strain ssb2, hits give low values 1.01 | locus YNL224C, strain SQS1, hits give low values 0.982 | locus YNL248C, strain rpa49, hits give low values 0.98 | locus YNL322C, strain KRE1 (second series), hits give low values 1.01 | locus YNL322C, strain KRE1, hits give low values 0.991 | locus YNR049C, strain mso1, hits give low values 1.02 | locus YOR001W, strain rrp6, hits give low values 1 | locus YOR070C, strain gyp1, hits give low values 1.02 | locus YOR080W, strain dia2, hits give low values 1.03 | locus YOR083W, strain WHI5, hits give low values 0.982 | locus YOR106W, strain vam3, hits give low values 0.986 | locus YOR231W, strain MKK1, hits give low values 1.04 | locus YOR265W, strain rbl2, hits give low values 1.01 | locus YOR270C, strain vph1, hits give low values 1.02 | locus YOR290C, strain snf2, hits give low values 1.01 | locus YPL051W, strain arl3, hits give low values 1.01 | locus YPL055C, strain LGE1, hits give low values 0.974 | locus YPL078C, strain atp4, hits give low values 0.991 | locus YPL106C, strain sse1, hits give low values 1.02 | locus YPL240C, strain hsp82, hits give low values 1 | locus YPL256C, strain CLN2, hits give low values 1.05
